Mcl1-Noxa inh = Mcl-1/Noxa interaction inhibition; Q07820; TR-FRET Mcl-1/Noxa peptide binding, 2 h; inhibition, % at 21.7 µM; 220,000 tested, 1.5% active;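 active = compounds that cut the protein-peptide binding signal by more than 50% relative to plate controls in a single-dose test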;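 also: His-tagged Mcl-1 with rhodamine Noxa BH3 peptide and terbium anti-His antibody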
Target sequence (Q07820 whole entry, looked up): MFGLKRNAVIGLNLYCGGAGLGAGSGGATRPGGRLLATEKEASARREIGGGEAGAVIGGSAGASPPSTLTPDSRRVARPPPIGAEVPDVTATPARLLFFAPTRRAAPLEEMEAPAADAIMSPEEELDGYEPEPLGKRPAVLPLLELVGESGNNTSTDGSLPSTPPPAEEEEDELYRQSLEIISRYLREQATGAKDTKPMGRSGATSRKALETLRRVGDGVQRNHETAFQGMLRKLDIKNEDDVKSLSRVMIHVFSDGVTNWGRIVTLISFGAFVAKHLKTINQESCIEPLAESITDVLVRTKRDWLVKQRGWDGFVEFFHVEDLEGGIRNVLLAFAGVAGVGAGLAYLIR
MCL1 BIM primary = inhibitors of human MCL1 binding to BIM-BH3 peptide | 320,000 tested, 0.68% active | AID 2057 | inhibition, % at 10.9 µM | GST-MCL1 / FITC-Bim-BH3 fluorescence polarization;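 active = inhibition above the mean inhibition of all tested compounds plus 3 SD, set per campaign, cut at about 40% in these data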;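 also: higher means more loss of mP so more displacement of Bim peptide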
Mcl-1 Bim block = human Bim-Mcl-1 interaction inhibition | inhibition, % at 10 µM | Bead-based flow cytometry, Bim peptide-Mcl-1 binding | 190,000 tested, 0.1% active | Q07820; in the data active = inhibition above about 40%
Mcl1 Bid PPI = disrupts binding of human Mcl-1 to Bid peptide; Q07820; TR-FRET Mcl-1/Bid-Dy647 peptide binding, 1536-well; inhibition, % at 21.7 µM; 220,000 tested, 0.97% active; AID 1021;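 active = compounds that cut the binding signal by more than half at the single screening dose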;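 also: His-tagged Mcl-1 with europium anti-His antibody binding Bid BH3 peptide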
Of the large screens only hits and unclear results are named; the others gave an inactive call. Compounds with a hit are over-represented: about 2% of the library has one in this group of screens.

CNC(=O)NC(=O)CSc1nc2sccc2c(=O)n1-c1ccccc1	none (no result: Mcl1-Noxa inh, Mcl-1 Bim block, Mcl1 Bid PPI)
CC1(OC(=O)CCc2ccccc2)C(=O)C=C2C=C(C3CC3)OC=C2C1=O (stereo unspecified)	MCL1 BIM primary 45 (no result: Mcl1-Noxa inh, Mcl-1 Bim block, Mcl1 Bid PPI)
CCN1CCN(Cc2c(O)ccc3c2O/C(=C\C=C\c2ccccc2)C3=O)CC1	none
COC(=O)CCC(=O)OC1(C)C(=O)C=C2C=C(C3CC3)N(C3CC3)C=C2C1=O (stereo unspecified)	none (no result: Mcl-1 Bim block)
COc1cc(C(=O)N/N=C/c2ccc(OC(=O)c3cccc(C)c3)c(OC)c2)ccc1O	none (no result: Mcl1-Noxa inh, Mcl-1 Bim block, Mcl1 Bid PPI)
O=S(=O)(c1ccc(C2CCCCC2)cc1)N1CCOCC1	none
N#Cc1ccc2[nH]c(CO)c(-c3ccccc3)c2c1	none (no result: Mcl1-Noxa inh, Mcl-1 Bim block, Mcl1 Bid PPI)
O=[N+]([O-])c1ccc(O)c(N=Cc2sc3ccccc3c2O)c1	Mcl1-Noxa inh 53
CN=c1scc(-c2ccc([N+](=O)[O-])cc2)n1/N=C/c1ccco1	none
CC1(C)Cc2c(ccc3ccccc23)/C(=C/C(=O)N2CCCCC2)N1	Mcl-1 Bim block 42
Oc1[nH]c2ccccc2c1N=Nc1nc2ccccc2s1	Mcl1-Noxa inh 84, Mcl1 Bid PPI 59
O=C(NCc1nnnn1-c1ccc(F)cc1)c1ccc([N+](=O)[O-])o1	none (no result: Mcl1-Noxa inh, Mcl-1 Bim block, Mcl1 Bid PPI)
CCN1CCCc2cc(CN(CCN3CCOCC3)C(=S)Nc3cccc(OC)c3)ccc21	Mcl1-Noxa inh 60
CC1(C)CC(=O)c2cnc3c(C#N)cnn3c2C1	Mcl1 Bid PPI 52.9
O=C(O)CSCC(=O)Nc1ccc(-c2nc3ccccc3s2)cc1	Mcl1-Noxa inh 56 (no result: Mcl-1 Bim block)
C=CCOC(=O)C(=O)/C=C/c1coc2ccccc2c1=O	MCL1 BIM primary 46
COc1ccc(C(=O)Nc2cccc(/C=C(\CCC(=O)O)c3nc4ccccc4s3)c2)cc1	Mcl1-Noxa inh 85 (no result: Mcl-1 Bim block)
O=C(Nc1nccs1)C1CC=CCC1 (stereo unspecified)	none (no result: Mcl1-Noxa inh, Mcl-1 Bim block, Mcl1 Bid PPI)
Clc1cccc(Cl)c1CNc1ccc(N2CCCC2)cc1	Mcl1-Noxa inh 67
Oc1ccc2cccnc2c1	MCL1 BIM primary 45
COCCn1c(=S)[nH]c2cc(C(=O)NCC3CCCO3)ccc2c1=O (stereo unspecified)	none
CS(=O)(=O)c1ccc(Sc2nc3ccccc3s2)c([N+](=O)[O-])c1	none
CCOc1c(C(N)=O)c(-c2ccccc2)c2c(=O)[nH]c3ccccc3n12	Mcl1 Bid PPI 99
CCOc1ccc(NC(=O)CN(C)C(=O)c2sc3ccccc3c2Cl)cc1OCC	none (no result: Mcl1-Noxa inh, Mcl-1 Bim block, Mcl1 Bid PPI)
O=C(Nc1ccc(O)cc1)C1CC=CCC1 (stereo unspecified)	Mcl1-Noxa inh 56
COc1cccc(OC)c1C(=O)NCCOc1cc(C)cc(C)c1	none (no result: Mcl1-Noxa inh, Mcl-1 Bim block, Mcl1 Bid PPI)
O=C(/C=C\Nc1ccc(S(=O)(=O)Nc2ncccn2)cc1)c1cccc2ccccc12	Mcl1 Bid PPI 96 (no result: Mcl-1 Bim block)
Clc1c2c(nc3ccccc13)CCC2	none (no result: Mcl1-Noxa inh, Mcl-1 Bim block, Mcl1 Bid PPI)
COC(=O)CN(C)C(=O)c1ccc2nc(Cc3cccc(Cl)c3)oc2c1	none (no result: Mcl1-Noxa inh, Mcl-1 Bim block, Mcl1 Bid PPI)
Cc1ccc(S(=O)(=O)Nc2csc(C)c2C(=O)O)cc1	Mcl1-Noxa inh 54 (no result: Mcl-1 Bim block)
CCOC(=O)c1c(C)nc(C)c(C(=O)OCC)c1-c1ccccc1	none
COc1cccc(Nc2nc(NCC3CCCO3)c3ccccc3n2)c1 (stereo unspecified)	Mcl1 Bid PPI 91.8
Cc1ccc(/C=C2\Oc3cc(OC(=O)N4CCOCC4)ccc3C2=O)cc1	none
COc1cccc(N2CCN(CC(=O)NC(=O)NCc3ccco3)CC2)c1	Mcl1-Noxa inh 62
CCOc1cc2[nH]c(=S)n(Cc3ccc(C(=O)NCC(OC)OC)cc3)c(=O)c2cc1OCC	none
COCc1nnc(NC(C)=O)s1	none
COc1ccccc1OCC(=O)NCCCN1CCOCC1	none (no result: Mcl1-Noxa inh, Mcl-1 Bim block, Mcl1 Bid PPI)
O=C(COc1ccccc1)NC(=S)Nc1ccc2c(c1)Cc1ccccc1-2	Mcl1-Noxa inh 52
Cc1ccccc1CN1CCN(S(C)(=O)=O)CC1	none (no result: Mcl-1 Bim block)
O=c1c2ccccc2cnn1Cc1n[nH]c(=S)n1-c1ccccc1Cl	none
CN(Cc1c(O)ccc2c1oc(=O)c1ccccc12)C1CCCCC1	Mcl1 Bid PPI 65
COc1ccc(OC)c([N+](=O)[O-])c1C(N)=O	Mcl1-Noxa inh 56
COc1ccc(F)cc1S(=O)(=O)N1CC(C)CC(C)C1 (stereo unspecified)	none
CCOCCCNC(=O)c1ccc(Cn2c(=S)[nH]c3c([nH]c4ccc(OC)cc43)c2=O)cc1	Mcl1-Noxa inh 56
Cc1cc(C)c2c(c1)C1C=CCC1C(c1ccc(S(=O)(=O)N3CCOCC3)cc1)N2 (stereo unspecified)	Mcl1-Noxa inh 95, Mcl1 Bid PPI 70
COc1cc(-c2nc3cnccn3c2Nc2ccccc2)ccc1O	Mcl1-Noxa inh 55
COc1ccccc1NC(=O)CSc1nnc2ccc(-c3cccnc3)nn12	none
CCc1nnc(NC(=O)c2sc3nc4c(cc3c2N)CCCCCC4)s1	Mcl1-Noxa inh 53
Cc1ccc(-c2csc(NC(=O)c3ccc(C)o3)n2)cc1	none
O=C(COC(=O)c1ccccn1)NC1CCCCC1	Mcl-1 Bim block 66
CC(=O)CCC(=O)N1CCC(n2nccc2NC(=O)c2ccccc2C)CC1	none (no result: Mcl1-Noxa inh, Mcl-1 Bim block, Mcl1 Bid PPI)
O=C(Nc1ccc(N2CCCC2)cc1)C(Cl)c1ccccc1 (stereo unspecified)	Mcl1-Noxa inh 56
CCOc1ccc(C(=O)OCn2nnc3ccccc3c2=O)cc1OC	none
O=C(NN1C(=O)/C(=C/C=C/c2ccco2)SC1=S)c1ccccc1O	Mcl1-Noxa inh 101, Mcl1 Bid PPI 60 (no result: Mcl-1 Bim block)
O=C(Cc1ccc(-c2ccccc2)cc1)OCC(=O)N1CCCC1=O	none
COC(=O)CCC(=O)OC1(C)C(=O)C=C2C=C(C3CC3)N(c3cccc(C#N)c3)C=C2C1=O (stereo unspecified)	MCL1 BIM primary 43 (no result: Mcl-1 Bim block)
Cc1cccn2c(=O)c3cc(C(=O)NCCCn4ccnc4)n(C)c3nc12	MCL1 BIM primary 46.8
O=C(O)C(Cc1ccccc1)N1C(=O)/C(=C/C=C/c2ccco2)SC1=S (stereo unspecified)	Mcl1-Noxa inh 102, Mcl1 Bid PPI 98 (no result: MCL1 BIM primary, Mcl-1 Bim block)
Cc1ccc(S(=O)(=O)NCc2cccnc2)cc1C(=O)NC1CCCCC1	none (no result: Mcl1-Noxa inh, Mcl-1 Bim block, Mcl1 Bid PPI)
COCCCN1C(=O)C(=O)/C(=C(/O)c2ccc(S(=O)(=O)N3CCOCC3)cc2)C1c1cccc(Cl)c1 (stereo unspecified)	none (no result: Mcl1-Noxa inh, Mcl-1 Bim block, Mcl1 Bid PPI)
Oc1ccc(/C=N/Nc2nn3cnnc3c3ccccc23)cc1	Mcl1-Noxa inh 51.3 (no result: Mcl-1 Bim block)
CCC(=O)OC1(C)C(=O)C=C2C=C(c3ccsc3)OC=C2C1=O (stereo unspecified)	Mcl1-Noxa inh 68 (no result: Mcl-1 Bim block)
O=C(Cc1ccc(Cl)cc1)Nc1ccc(N2CCCC2)cc1	none
CN1C2C=C3C(C#N)=C(N)C(C#N)(C#N)[C@@H](c4ccsc4)[C@@H]3C1CC2 (stereo partly specified)	Mcl-1 Bim block 53.0

Source: PubChem BioAssay
